# In PubChem BioAssay:
# The other results are listed elsewhere or left out. Calls of active or inactive are those of the source. Rule as the data show it, unless noted: active = activity above about 50%; inactive = the rest.
# Legend:
# [1] = molecular target: Tumor necrosis factor receptor superfamily member 10B (Homo sapiens) (UniProt O14763); assay: caspase-8 TRAIL sensitization, hit retest, confirmation, cell-based, NB7+caspase-8, with/without TRAIL, luminescence panel (AID 651596); details: NB7 neuroblastoma + caspase-8, TRAIL sensitization, luminescence viability, with TRAIL, mean of runs, at 10 µM, stronger effect = higher value
# [2] = as above; details: NB7 neuroblastoma + caspase-8, without TRAIL, luminescence viability, without TRAIL, mean of runs, at 10 µM
# [3] = molecular target: Tumor necrosis factor receptor superfamily member 10B (Homo sapiens) (UniProt O14763); assay: TRAIL sensitizers in caspase-8 expressing neuroblastoma cells, dose response, NB7 cells plus caspase-8, luminescence, panel (AID 652002); details: NB7 neuroblastoma +caspase-8, TRAIL sensitization, luminescence viability, NB7+Caspase-8, with TRAIL, run 1; at 12.5 µM (top of the series)
# [4] = molecular target: Tumor necrosis factor receptor superfamily member 10B (Homo sapiens) (UniProt O14763); assay: as above; details: NB7 neuroblastoma +caspase-8, TRAIL sensitization, luminescence viability, NB7+Caspase-8, with TRAIL, run 2; at 12.5 µM (top of the series)
# [5] = as above; details: NB7 neuroblastoma +caspase-8, no TRAIL, compound-alone cytotoxicity counter-screen, luminescence viability, NB7+Caspase-8, run 1; at 12.5 µM (top of the series)
# [6] = as above; details: NB7 neuroblastoma +caspase-8, no TRAIL, compound-alone cytotoxicity counter-screen, luminescence viability, NB7+Caspase-8, run 2; at 12.5 µM (top of the series)
# [7] = molecular target: 72 kDa type IV collagenase (Homo sapiens) (UniProt P08253); assay: MMP-2 protease inhibition counter-screen, confirmation, counter-screen for CSN deneddylation inhibitor project, biochemical, fluorescence, single concentration (AID 720655;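 active = corrected plate-normalized z-score of 5 or more, or -5 or less, or inhibition of 15% or more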;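 also: plate controls were DMSO wells with enzyme for no effect and buffer wells lacking MMP-2 for full effect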); details: recombinant MMP-2, FRET substrate fluorescence, 60 min; at 16.6 µM
# Prothrombin (Bos taurus) = Prothrombin (Bos taurus) (UniProt P00735); assay: bovine thrombin inhibition counter-screen, confirmation, counter-screen for CSN deneddylation inhibitor project, biochemical, fluorescence polarization, single concentration (AID 720656;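 active = inhibition at or above a set limit, with a fluorescence interference ratio between 0.5 and a set maximum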); details: bovine thrombin cleavage of Ub4-pepOG, at 16.6 µM, stronger effect = higher value
# Prothrombin (Bos taurus), sequence (P00735 whole entry, looked up): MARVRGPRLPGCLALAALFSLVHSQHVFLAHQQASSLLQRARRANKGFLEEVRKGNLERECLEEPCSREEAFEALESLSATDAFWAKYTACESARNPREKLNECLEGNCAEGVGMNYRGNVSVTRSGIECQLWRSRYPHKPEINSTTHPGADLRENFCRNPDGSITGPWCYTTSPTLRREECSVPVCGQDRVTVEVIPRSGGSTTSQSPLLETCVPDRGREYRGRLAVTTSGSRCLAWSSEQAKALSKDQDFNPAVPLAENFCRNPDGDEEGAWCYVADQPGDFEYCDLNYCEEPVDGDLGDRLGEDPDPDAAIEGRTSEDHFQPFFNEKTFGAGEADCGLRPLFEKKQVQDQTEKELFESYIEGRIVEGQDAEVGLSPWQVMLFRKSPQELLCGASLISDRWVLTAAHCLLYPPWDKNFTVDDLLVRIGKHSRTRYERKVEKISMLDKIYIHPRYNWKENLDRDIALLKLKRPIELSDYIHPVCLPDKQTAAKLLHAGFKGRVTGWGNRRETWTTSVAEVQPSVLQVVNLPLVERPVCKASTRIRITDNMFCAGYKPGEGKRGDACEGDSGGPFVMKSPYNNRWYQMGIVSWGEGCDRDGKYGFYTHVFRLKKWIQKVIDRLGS
# Tumor necrosis factor receptor superfamily member 10B (Homo sapiens), sequence (O14763 whole entry, looked up): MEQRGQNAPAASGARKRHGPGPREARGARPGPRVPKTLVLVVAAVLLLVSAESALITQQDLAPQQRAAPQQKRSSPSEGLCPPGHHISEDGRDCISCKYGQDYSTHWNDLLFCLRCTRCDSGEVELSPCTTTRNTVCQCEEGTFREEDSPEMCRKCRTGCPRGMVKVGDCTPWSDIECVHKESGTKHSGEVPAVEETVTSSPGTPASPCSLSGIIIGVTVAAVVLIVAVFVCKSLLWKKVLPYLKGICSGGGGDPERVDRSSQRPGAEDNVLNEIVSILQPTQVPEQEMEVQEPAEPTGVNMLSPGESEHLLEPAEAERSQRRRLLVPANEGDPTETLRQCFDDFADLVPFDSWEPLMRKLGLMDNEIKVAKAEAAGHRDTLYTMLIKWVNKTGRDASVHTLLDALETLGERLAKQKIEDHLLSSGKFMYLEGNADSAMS
# 72 kDa type IV collagenase (Homo sapiens), sequence (P08253 whole entry, looked up): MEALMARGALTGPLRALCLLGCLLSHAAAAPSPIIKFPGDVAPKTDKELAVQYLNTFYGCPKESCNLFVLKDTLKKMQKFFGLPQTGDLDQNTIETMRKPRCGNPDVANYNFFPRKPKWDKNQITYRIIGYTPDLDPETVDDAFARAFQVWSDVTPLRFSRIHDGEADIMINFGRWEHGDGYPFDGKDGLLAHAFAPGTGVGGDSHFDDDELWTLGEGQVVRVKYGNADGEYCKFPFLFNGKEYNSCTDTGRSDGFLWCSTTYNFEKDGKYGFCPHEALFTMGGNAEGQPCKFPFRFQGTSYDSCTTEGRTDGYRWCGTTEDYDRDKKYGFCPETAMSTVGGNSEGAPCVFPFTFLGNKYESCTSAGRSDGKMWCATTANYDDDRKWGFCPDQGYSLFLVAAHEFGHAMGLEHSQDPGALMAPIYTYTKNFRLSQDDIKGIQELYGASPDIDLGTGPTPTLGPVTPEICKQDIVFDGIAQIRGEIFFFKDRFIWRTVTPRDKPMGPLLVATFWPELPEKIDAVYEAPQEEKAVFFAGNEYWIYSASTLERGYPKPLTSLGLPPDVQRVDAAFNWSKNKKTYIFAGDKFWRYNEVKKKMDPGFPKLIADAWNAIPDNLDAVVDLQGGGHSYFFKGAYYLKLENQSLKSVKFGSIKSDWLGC
smiles,measurement,setting,value
CCOC(=O)[C@]12Cc3cc(Cl)ccc3[C@H]1N(Cc1ccccc1)C(=O)c1cc(OC)ccc12,activity,[1],91.9%
same,activity,[2],97.9%
CC1=CC2OC3CC4OC(=O)C=CC=CC(=O)OCCC(C)C(O)C(=O)OCC2(CC1)C4(C)C31CO1 (centres undefined),activity,[1],75.6%
same,activity,[2],80.9%
CC(C)N(C(=O)CCl)c1ccccc1,activity,[1],98%
same,activity,[2],98.3%
O=c1[nH]c2ccccc2n1C1CCN(C(CCc2ccccc2)c2nnnn2Cc2ccccc2)CC1 (centres undefined),activity,[1],95.3%
same,activity,[2],92.7%
CC(=O)OC1C(=O)OCC23CCC4(C)OC4C2OC2CC(OC(=O)C=CC=CC(=O)OCCC1C)C3(C)C21CO1 (centres undefined),activity,[1],89.6%
same,activity,[2],92.9%
CN(C)CC(C(=O)Cc1ccccc1)c1ccccc1 (centres undefined),activity,[1],37.9%
same,activity,[2],96.3%
COc1ccc(-n2nnnc2C(c2cc3ccccc3o2)N2CCC(n3c(=O)[nH]c4ccccc43)CC2)cc1 (centres undefined),activity,[1],69.4%
same,activity,[2],62.5%
CNC(=O)Oc1ccc(-c2cn3cc(C)ccc3n2)cc1,activity,[1],95.7%
same,activity,[2],95.5%
Clc1ccc(C[n+]2c(-c3ccccc3)cc(-c3ccccc3)cc2-c2ccccc2)cc1,activity,[1],79.1%
same,activity,[2],65.9%
CCCOC(=O)c1ccc(-[n+]2c(-c3ccccc3)cc(-c3ccccc3)cc2-c2ccccc2)cc1,activity,[1],74.7%
same,activity,[2],68.3%
COC(=O)[C@@H]1[C@@H](C(=O)OC)C2(c3ccccc3-c3ccccc32)N(c2ccc(Cl)cc2)N1C#N,activity,[1],96.8%
same,activity,[2],99.2%
CCOC(=O)[C@]12Cc3ccc(C)cc3[C@H]1N(C1CCCCC1)C(=O)c1ccccc12,activity,[1],90.7%
same,activity,[2],90.5%
C[C@@H]1O[C@@H](O[C@@H]2C=C3CC[C@@H]4C(CC[C@]5(C)[C@@H](c6ccc(=O)oc6)CC[C@]45O)[C@@]3(C)CC2)[C@H](O)[C@H](O)[C@H]1O (some centres undefined),activity,[1],82.4%
same,activity,[2],91.5%
C[C@]12CC[C@H]3C(CCC4(O)CC(O)CC[C@]34C=O)C1=CC[C@H]2c1ccc(=O)oc1 (some centres undefined),activity,[1],70.2%
same,activity,[2],55.2%
CC1CCOC(=O)C=CC=CC(=O)OC2CC3OC4C5OC5(C)C(O)CC4(COC(=O)C1O)C2(C)C31CO1 (centres undefined),activity,[1],93.7%
same,activity,[2],97.2%
CN(C)C(=O)O/N=C(\N)COc1ccc(C(C)(C)C)cc1,activity,[1],96.8%
same,activity,[2],98.2%
CC12CCC3C(CCC4(O)CC(O)CCC34C=O)C1(O)CCC2C1=CC(=O)OC1 (centres undefined),activity,[1],82.5%
same,activity,[2],85.2%
Cc1ccccc1-[n+]1c(-c2ccccc2)cc(-c2ccccc2)cc1-c1ccccc1,activity,[1],75.7%
same,activity,[2],64.1%
COC(=O)C12OCC34C(CC5C(C)=C(O)C(=O)CC5(C)C3C(O)C1O)OC(=O)C(OC(=O)/C=C(\C)C(C)C)C24 (centres undefined),activity,[1],94.8%
same,activity,[2],97.5%
CC(=O)OCC12CC(OC(=O)CC(C)C)C(C)=CC1OC1C(O)C(OC(C)=O)C2(C)C12CO2 (centres undefined),activity,[1],93%
same,activity,[2],97.6%
CC(=O)OC[C@]12CCC(C)=C[C@H]1O[C@@H]1[C@H](O)[C@@H](OC(C)=O)[C@@]2(C)[C@]12CO2,activity,[1],95.1%
same,activity,[2],97.4%
COc1ccc(-[n+]2c(-c3ccccc3)cc(-c3ccc(C)cc3)cc2-c2ccccc2)cc1,activity,[1],74.3%
same,activity,[2],64.8%
Nc1ncnc2c1ccn2[C@@H]1O[C@H](CO)[C@@H](O)[C@H]1O,activity,[1],97.7%
same,activity,[2],97.9%
CCOC(=O)[C@]12Cc3cc(Cl)ccc3[C@H]1N(C1CCCCC1)C(=O)c1ccccc12,activity,[1],98.5%
same,activity,[2],99.3%
CC12CCC(O)CC1CCC1C2CCC2(C)C(C3=CC(=O)OC3)C(O)CC12O (centres undefined),activity,[1],80.4%
same,activity,[2],53.5%
CCOC(=O)[C@]12Cc3cc(OC)ccc3[C@H]1N(C1CCCCC1)C(=O)c1cc(OC)ccc12,activity,[1],57.6%
same,activity,[2],75.7%
CCOC(=O)[C@]12Cc3ccc(C)cc3[C@H]1N(C1CCCCC1)C(=O)c1cc(OC)ccc12,activity,[1],97.5%
same,activity,[2],98%
CC1=CC2OC3CC4OC(=O)C=CC=CC(=O)OCCC(C)C(O)C(=O)OCC2(CC1O)C4(C)C31CO1 (centres undefined),activity,[1],92.9%
same,activity,[2],96.9%
ClCCN(CCCl)c1ccc(-n2cnc3c(Cl)ncnc32)cc1,activity,[1],96.3%
same,activity,[2],98.2%
CCOC(=O)[C@]12Cc3cc(C)ccc3[C@H]1N(C1CCCCC1)C(=O)c1ccccc12,activity,[1],95.3%
same,activity,[2],96.5%
Cc1cccc(C)c1-n1nnnc1C(CCc1ccccc1)N1CCC(n2c(=O)[nH]c3ccccc32)CC1 (centres undefined),activity,[1],90.2%
same,activity,[2],82%
C=CCn1c(O)c(C(CC)=NCc2cc(OC)cc(OC)c2)c(=O)[nH]c1=O,activity,[1],46.4%
same,activity,[2],37.5%
CCOC(=O)[C@]12Cc3cc(Cl)ccc3[C@H]1N(C(C)C)C(=O)c1ccccc12,activity,[1],79.3%
same,activity,[2],85.9%
CCOC(=O)[C@]12Cc3cc4ccccc4cc3[C@H]1N(Cc1ccccc1)C(=O)c1cc(OC)ccc12,activity,[1],46.5%
same,activity,[2],53.2%
same,"activity, % sensitization",[3],23.8%
same,"activity, % sensitization",[4],23.6%
same,"activity, % sensitization",[5],7.37%
same,"activity, % sensitization",[6],2.99%
COc1ccc(N2C(=O)/C(=C/c3ccco3)C(=O)NC2=S)cc1,inhibition,[7],38.2% (active)
same,inhibition,Prothrombin (Bos taurus),24.5% (active)
CCOC(=O)[C@]12Cc3cc(OC)ccc3[C@H]1N(C1CCCCC1)C(=O)c1ccccc12,activity,[1],91.9%
same,activity,[2],94.1%
CC(C)CCn1c(=O)c(C(=O)Nc2ccccc2S(N)(=O)=O)c(O)c2ccccc21,activity,[1],55.4%
same,activity,[2],45.3%
same,"activity, % sensitization",[3],-2.11%
same,"activity, % sensitization",[4],-8.54%
same,"activity, % sensitization",[5],-27.8%
same,"activity, % sensitization",[6],-20%
CN(C)C(=O)Oc1ccc(OCc2nc3ccccc3[nH]2)cc1,activity,[1],75.7%
same,activity,[2],78.1%
Cc1ccc(NC(=O)CN2C(=O)CN=C(c3ccccc3)c3cc(Cl)ccc32)cc1,activity,[1],78.1%
same,activity,[2],85%
CC12CCC3C(CCC4(O)CC(O)CCC34C=NO)C1(O)CCC2C1=COC(=O)C1 (centres undefined),activity,[1],91%
same,activity,[2],92.7%
CCOC(=O)[C@]12Cc3cc(OC)ccc3[C@H]1N(C(C)C)C(=O)c1cc(OC)ccc12,activity,[1],28%
same,activity,[2],45%
CC[C@H](C)[C@@H]1NC(=O)CNC(=O)c2csc(n2)[C@H](C(C)(C)O)OC(=O)C(C)(C)[C@H](CCCC(C)(Cl)Cl)OC(=O)c2csc1n2,activity,[1],53.5%
same,activity,[2],78.6%
COc1ccc2nc(-c3ccc(CN4CCC(n5c(=O)[nH]c6ccccc65)CC4)cc3)c(-c3ccccc3)nc2c1,activity,[1],39.8%
same,activity,[2],24.9%
CCOC(=O)C(=CNc1ccc(C(O)(C(=O)OCC)C(F)(F)F)cc1C)C(=O)OCC (centres undefined),activity,[1],-5.97%
same,activity,[2],6.08%
CC(C)(O)/C=C/C(=O)C(C)(O)C1C(O)CC2(C)C3CC=C4C(C=C(O)C(=O)C4(C)C)C3(C)C(=O)CC12C (centres undefined),activity,[1],46.5%
same,activity,[2],81.1%
Oc1ccc(-[n+]2c(-c3ccccc3)cc(-c3ccccc3)cc2-c2ccccc2)cc1,activity,[1],90.3%
same,activity,[2],59.6%
CN(C)C(=O)Oc1ccc(-c2cn3cc(Cl)ccc3n2)cc1,activity,[1],80%
same,activity,[2],85.6%
CNC(=O)Oc1ccc(-c2cn3cc(Cl)ccc3n2)cc1,activity,[1],85.8%
same,activity,[2],84.1%
